GSIS activator: GLuc luminescence reporter in INS-1E cells, primary screen for activators of glucose-dependent secretion of insulin; INS-1E GLuc reporter insulin secretion, 2-3 h; activation, % at 16.6 µM; 370,000 tested, 0.61% active; AID 743287, 2014;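 active = lowest replicate activation of at least 40%, so every replicate reaches that level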;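 also: 0% = median of neutral control wells and 100% = median of IBMX positive control wells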
F508del corr: F508del CFTR correction, initial screen, CFBE line, single point; activity (quench increase), % at 7.58 µM; 350,000 tested, 0.36% active; CFBE cells, YFP halide quenching; stimulated with forskolin plus potentiator P3; % fluorescence drop versus neutral controls; AID 720511, 2013;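 active = mean added fluorescence quench of at least 8% versus neutral control, with both replicates also reaching 8%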;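 also: cells transiently co-express mutant CFTR-F508del with the halide-sensitive YFP; corrector assay measuring rescue of mutant channel to the surface after 24 h compound exposure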
MITF TRPM1 HTS: activators of MITF-driven TRPM1 promoter reporter, primary screen, cell-based, SK-MEL-5, luciferase, single point; SK-MEL-5 TRPM1-promoter luciferase, 24 h; % of positive control, neutral wells = 0; activation, % at 12.5 µM; 300,000 tested, 0.75% active; AID 588334, 2011;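 active = mean activation of at least 80% with every replicate also reaching 80%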;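 also: 0% = neutral control wells and 100% = parthenolide positive control wells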
Wnt bcat act: Wnt/beta-catenin pathway activators, primary screen, cell-based, plate reader, single point. AID 743398, 2014. Wnt/beta-catenin reporter cell assay, activator. 300,000 tested, 1.2% active. activation, % at 9.35 µM; in the data active = activation above about 30%, passing the limit was not always enough;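 also: 0% = neutral control wells and 100% = positive control wells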
Env fusion inh: inhibitors of HIV-1 Env-driven cell-cell fusion, primary screen, HeLa-JRFL effector, CEM21 target cells, luciferase | inhibition, % at 12.3 µM | 360,000 tested, 1.1% active;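 active = mean replicate inhibition score of at least 50 and every replicate individually at or above 50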;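 also: 0% = plate neutral controls and 100% = maraviroc near 300 nM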
* = called active by the depositor; i = inactive; u = inconclusive; x = no result shown; + = active, no number; [ ] = another dose, or the depositor's remark. Hits are enriched below; roughly 2.7% of the tested compounds scored in any of these assays.

SMILES	GSIS activator	F508del corr	MITF TRPM1 HTS	Wnt bcat act	Env fusion inh
CC(=O)N[C@H]1C=C[C@H](CC(=O)NCC2CCCCC2)O[C@H]1CO	9.0	-1.2	x	x	12.1[16.7 µM]
CCC(N=c1cc(-c2ccc(OC)cc2)oc2ccc(C)cc12)C(=O)O (stereo not drawn)	6.1	x	53.4	47.4*	-250.3
COc1ccc(/C(N)=N/OC(=O)C2CCCCC2)cc1	-5.2	-2.7	47.2	39.6*	i
CCCN1C[C@H](C)[C@@H](OC)CN(C)C(=O)c2cc(NC(=O)c3cccc(F)c3)ccc2OC[C@@H]1C	-14.4	0.1	x	x	x
C[C@H]1CN([C@@H](C)CO)C(=O)Cc2cc(NS(=O)(=O)c3cn(C)cn3)ccc2O[C@H]1CN(C)S(=O)(=O)c1cccs1	-2.3	-0.5	x	x	-9.9[16.7 µM]
CS(=O)(=O)Nc1ccc2c(c1)[C@H]1C[C@H](CC(=O)N3CCc4ccccc4C3)O[C@H](CO)[C@H]1O2	-11.4	3.6	x	x	62.6*[16.7 µM]
CCC(C)Sc1ccc(-c2nc3ccc(Cl)cn3c2NCc2ccccc2)cc1 (stereo not drawn)	-13.1	3.3	83.9*	u	-117.4
O=C(Nc1ccc(F)cc1)NC1CCCCCCC1	12.0	-0.7	105.2*	12.4	-22.7
CCCNC(=O)N[C@H]1C=C[C@@H](CC(=O)NCCc2ccccc2)O[C@H]1CO	14.4	-2.8	x	x	-8.0[16.7 µM]
CN1C(=O)C2C3c4ccccc4C(c4ccccc43)[C@@H]2C1=O (stereo partly drawn)	71.3*	-0.4	-2.1	-2.2	6.4
CCCC1C(=O)Nc2ccccc2N1C(=O)c1cccc(C)c1 (stereo not drawn)	26.6	-1.2	-6.7	-1.8	51.8
O=C(c1oc2ccccc2c1CSCc1ccccc1)N1CCN(c2ncccn2)CC1	-4.0	x	2.8	x	55.6*
COc1ccc(C(=O)Nc2ccccc2C(=O)NCc2ccco2)cc1OC	x	x	x	48.2*	-38.9
O=C(Nc1ccc2c(c1)[C@@H]1C[C@H](CC(=O)N3CCOCC3)O[C@H](CO)[C@@H]1O2)NC1CCCC1	12.2	1.0	x	x	x
CC(C)(C)c1cc(NCCCn2ccnc2)n2ncc(-c3ccccc3)c2n1	0.6	-2.6	x	52.5*	-79.9
O=C(c1ccccc1F)N1CC[C@H]2[C@H](CO)Nc3ccc(-c4ccc(F)cc4)cc3[C@H]21	11.8	1.9	x	x	x
Cc1noc(C)c1S(=O)(=O)N(C)C[C@H]1Oc2ccc(NC(=O)CCCCCC(=O)Nc3ccccc3N)cc2CC(=O)N([C@@H](C)CO)C[C@@H]1C	28.1	-1.9	x	x	x
COc1cc(NC(=O)c2cccs2)ccc1NC(=O)c1ccco1	x	x	92.5*	58.5*	-156.6
CCc1sc(C(=O)Nc2ncccc2C)cc1C	7.4	-2.2	14.9	1.2	-4.1
O=C(c1ccc(F)cc1)C1CCN(CCCn2c(=O)[nH]c3ccccc32)CC1	6.8	1.2	x	-3.6	-4.4
O=C(N[C@@H]1CC[C@H](CCNS(=O)(=O)Cc2ccccc2)O[C@@H]1CO)c1cnccn1	-9.6	-0.3	x	x	-13.0[16.7 µM]
Cc1[nH]n(C(N)=S)c(=O)c1N=Nc1ccc(Br)cc1	-28.6	1.3	41.1	40.3*	-59.4
O=C(Nc1ccccc1)c1nc[nH]c1C(=O)Nc1ccccc1F	9.8	9.5*	x	-2.8	-100.2
CC(C)NC(=O)NCC[C@H]1CC[C@@H](NS(=O)(=O)c2ccc(-c3ccccc3)cc2)[C@H](CO)O1	-8.2	0.0	x	x	-5.3[16.7 µM]
CCCCN=C1NN=C(c2ccc3c(c2)OCCO3)CS1	5.2	2.3	-14.3	3.8	-20.4
SMILES	GSIS activator	F508del corr	MITF TRPM1 HTS	Wnt bcat act	Env fusion inh
CCN(CC)C(=O)Cn1cc(C(=O)C(=O)Nc2ccc3c(c2)OCCO3)c2ccccc21	10.5	0.5	82.0*	-1.0	-52.4
CN(Cc1ccccc1)c1nc2c(c(=O)[nH]c(=O)n2C)n1Cc1ccccc1	69.8*	x	x	x	-15.9
Cc1csc2sc(-c3ccnc(SCC(=O)NCc4ccccc4)n3)c(C)c12	-2.8	15.9*	x	-10.6	-55.3
c1ccc(CSc2ccc(-c3ccco3)nn2)cc1	9.4	x	43.6	51.5*	-61.2
Cc1cccc(-c2nc(C#N)c(NC3CCCCC3)o2)c1	x	x	100.0*	x	x
O=c1c(O)c(-c2cccs2)oc2ccc(Cl)cc12	11.6	53.2*	3.9	8.7	x
CC(C)NC(=O)N(C)C[C@@H]1Oc2ncc(C#CC3(O)CCCC3)cc2C(=O)N([C@H](C)CO)C[C@H]1C	4.5	-2.3	x	x	-3.2[16.7 µM]
Cc1ccc(N2C(=O)C(F)(F)C2c2ccccc2)cc1 (stereo not drawn)	-24.4	2.8	-1.5	-0.4	-6.6
CCn1nccc1C(=O)Nc1ccc(Cl)cn1	x	x	45.8	21.1	-35.1
Cc1ccc(-c2nnc3sc(-c4ccncc4)nn23)cc1	67.5*	x	25.3	x	x
C/C(=N\NC(=O)c1cc(-c2cccs2)nc2ccccc12)c1ccccn1	-7.2	11.8*	-86.1	-5.1	-29.6
COc1ccc(N2CCc3c(C)nc4c(OC)cc(OC)cc4c32)cc1	2.8	10.7*	6.0	0.5	4.8
Cc1ccc(-c2nc3ccsc3c(=O)o2)cc1	x	x	-5.9	50.2*	-178.7
CCOC(=O)c1cnc2c(-c3ccccc3)c(C)nn2c1N	69.2	x	x	13.9	-104.5
O=C(CCNC(=O)c1ccc(Br)cc1)NC1CCCCCC1	5.0	-0.3	-3.4	-0.5	7.2
CC(=O)Nc1cccc(OCCCOc2ccc([N+](=O)[O-])cc2)c1	1.3	3.2	19.4	1.0	-13.6
CC(C)CC#Cc1ccc2c(c1)O[C@H](CN(C)S(=O)(=O)c1ccc(F)cc1)[C@@H](C)CN([C@H](C)CO)S2(=O)=O	-8.7	0.0	x	x	0.3[16.7 µM]
C[C@H]1CN([C@@H](C)CO)S(=O)(=O)c2ccc(-c3ccccc3)cc2O[C@@H]1CN(C)Cc1ccncc1	-29.3	1.0	x	x	24.3[16.7 µM]
O=C(Cc1ccccc1)Nc1cc2c(cc1Cl)OCCCO2	-1.8	2.7	94.1*	14.4	0.1
Cn1cc(Br)c(C(=O)N/N=C/c2cc3c(cc2Cl)OCO3)n1	12.1	2.6	89.0*	28.5	-27.2
Cn1c(COc2ccccc2O)[n+](C)c2ccccc21	7.7	-0.8	-8.3	4.3	10.4
CCOC(=O)Nc1ccc(Oc2ccccc2)cc1	x	x	89.9*	55.0*	2.5
CCn1ccc(C(=O)Nc2ccccc2SC)n1	40.6*	x	41.9	2.5	-12.8
CO[C@H]1CN(C)C(=O)c2ccc(NC(=O)c3cc(C)on3)cc2OC[C@H](C)N(C)C[C@@H]1C	10.2	1.1	x	x	x
O=C(C1CCOCC1)N1C[C@@H]2[C@H](c3ccccc31)[C@H](CO)N2Cc1ccccc1	5.0	0.3	x	x	x
